Screens (PubChem BioAssay)
FLuc counter: qHTS profiling assay for firefly luciferase inhibitor/activator using purifed enzyme and Km concentrations of substrates (counterscreen for miR-21 project). purified FLuc, Km substrates, luminescence inhibition. Potency, µM (series often up to 57.5 µM), usual class: inhibitors. 360,000 compounds, 6.9% hits. AID 588342, 2011; further: nearly all actives have a fitted effect of over 55% in size
Target sequence (P08659 whole entry, looked up): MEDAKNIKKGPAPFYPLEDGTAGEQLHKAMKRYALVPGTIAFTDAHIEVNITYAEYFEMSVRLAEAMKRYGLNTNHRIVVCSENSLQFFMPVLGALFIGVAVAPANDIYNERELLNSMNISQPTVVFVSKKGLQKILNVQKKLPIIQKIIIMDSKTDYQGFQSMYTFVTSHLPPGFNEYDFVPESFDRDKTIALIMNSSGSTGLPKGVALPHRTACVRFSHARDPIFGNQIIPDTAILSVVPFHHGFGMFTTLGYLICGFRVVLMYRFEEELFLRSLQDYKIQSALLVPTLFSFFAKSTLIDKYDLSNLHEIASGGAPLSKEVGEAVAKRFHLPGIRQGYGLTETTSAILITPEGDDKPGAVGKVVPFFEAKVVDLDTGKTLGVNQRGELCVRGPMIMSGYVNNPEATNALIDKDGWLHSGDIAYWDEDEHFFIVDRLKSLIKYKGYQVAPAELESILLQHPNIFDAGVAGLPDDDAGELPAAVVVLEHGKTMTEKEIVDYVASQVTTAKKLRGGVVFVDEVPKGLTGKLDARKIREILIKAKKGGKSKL
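Purified P. pyralis luciferase (10nM final) with 10uM D-luciferin and 10uM ATP (Km levels) in 50mM Tris acetate pH 7.5, 10mM Mg acetate, 0.01% Tween-20, 0.05% BSA; qHTS 6-point titration, ~60 µM downward; luminescence read.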
Rab9 promoter act: qHTS Assay for Rab9 Promoter Activators; Potency, µM (highest dose often 9.22 µM), actives largely listed as activators; Huh7 Rab9 promoter-luciferase reporter, luminescence, 24 h; AID 485297, 2010; 320,000 compounds, 2.8% hits; further: nearly all actives have a fitted effect of over 60% in size
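Huh7 reporter line, Rab9 promoter upstream of luciferase. Compound exposure 24 h at 37 °C in reduced-serum medium with 10% FBS. Read-out: luminescence.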
NPC1 promoter act: qHTS Assay for NPC1 Promoter Activators; Huh7 NPC1 promoter luciferase reporter, 24 h; Potency, µM (titrated, usually from 9.22 µM), actives largely listed as activators; 320,000 compounds, 2.4% hits; further: nearly all actives have a fitted effect of over 60% in size
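Stable NPC1-promoter luciferase Huh7 line; cpd (DMSO) 24 h, 37 °C, 5% CO2; Amplite luciferase reagent 10 min RT; luminescence readout. qHTS format.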
ELG1 genotoxic: qHTS screen for small molecules that induce genotoxicity in human embryonic kidney (HEK293T) cells expressing luciferase-tagged ELG1 | Potency, µM (titrated, usually from 46 µM), most hits filed as activators | 330,000 compounds, 1.3% hits | AID 504466, 2011 | HEK293T ELG1-luciferase reporter, luminescence, 16 h; further: nearly all actives have a fitted effect of over 60% in size
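DMSO vehicle served as control against compound-treated ELG1-luciferase HEK293T cells; exposure lasted 16 hr at 37 °C and 5% CO2, followed by ONE-Glo luminescence detection after 30 min.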
ELG1 DNA repair: qHTS screen for small molecules that inhibit ELG1-dependent DNA repair in human embryonic kidney (HEK293T) cells expressing luciferase-tagged ELG1; HEK293T ELG1-luciferase reporter, luminescence, 16 h; DNA damage induced by 5-fluorouridine; Potency, µM (series often up to 46.1 µM), hits mostly inhibitors; 330,000 compounds, 2.3% hits; AID 504467, 2011; further: nearly all actives have a fitted effect of over 55% in size
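HEK293T cells expressing luciferase-tagged ELG1 (2,000/well) received 5-Fluorouridine plus compound or DMSO for 16 hr at 37 °C. Luciferase was read by ONE-Glo luminescence after 30 min at room temperature.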
SMN2 splice enh: qHTS Assay for Enhancers of SMN2 Splice Variant Expression | HEK293 SMN2-luciferase splicing reporter, luminescence, 30-36 h | Potency, µM (series often up to 46.1 µM), hits mostly activators | 210,000 compounds, 2.8% hits; further: nearly all actives have a fitted effect of over 55% in size
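qHTS luciferase splicing reporter: luminescence rises when SMN2 exon 7 is included in transfected HEK293 cells. Compound exposure lasted 30-36 h at 37C, with 4.5 mM final sodium butyrate as control, followed by a ONE-Glo read.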
Hits are given with their value; – = inactive; ? = inconclusive; · = no result shown; [ ] = dose if it differs, or a comment. Hits are enriched below; roughly 9.2% of the tested compounds scored in any of these assays. The call rests on the fitted dose curve; in most records, active means well fitted curve in the direction sought with a large enough effect; inconclusive means small, poorly fitted or top-dose-only effect, or another doubt; inactive means no such curve, though single readings can be large; an effect the other way counts as inactive or inconclusive.

SMILES	FLuc counter	Rab9 promoter act	NPC1 promoter act	ELG1 genotoxic	ELG1 DNA repair	SMN2 splice enh
CC(C)C(=O)OCC(=O)NCc1ccccc1Cl	16.9µM	–	?	–	–	–
O=C(O)CCC(=O)Nc1cccc(-c2csc(-c3ccccc3)n2)c1	7.57µM	–	–	–	–	–
CS(=O)(=O)c1cnc(-c2ccccc2)nc1Sc1ccc(F)cc1	–	–	–	?	–	·
O=C(Nc1ccc(NC(=O)c2cccs2)cc1)c1ccc(Cl)cc1	–	·	·	·	·	–
CCn1nc(C(=O)OCC(=O)c2cc(C)n(Cc3cccs3)c2C)c2ccccc2c1=O	3µM	–	–	18µM	?	?
COc1ccc(C(=O)N=c2sc3c(C)ccc(OC)c3n2C)cc1OC	2.7µM	1.8µM	1.6µM	–	?	·
O=C(NC(=S)Nc1cccc(Cl)c1Cl)C1CC1	–	–	–	–	?	·
CCN(CC)S(=O)(=O)c1cc(NC(=O)CNc2cccc(S(=O)(=O)N3CCOCC3)c2)ccc1C	–	–	–	5.2µM	?	·
COc1ccc(-c2coc3cc(OC)cc(OC)c3c2=O)cc1	15.1µM	?	?	?	?	–
C/C(=N\NC(=O)c1ccccc1OCCOc1ccccc1)c1ccccc1F	?	–	–	–	18.3µM	·
O=C(/C=C/c1ccc(O)c([N+](=O)[O-])c1)c1ccc2ccccc2c1	7.6µM	–	–	–	–	·
O=C(Nc1cc(S(=O)(=O)N2CCOCC2)ccc1OCC(F)(F)F)C1=COCCO1	–	–	–	–	?	·
Cc1cc(C(=O)N/N=C/c2ccc3c(c2)OCO3)c(C)o1	6.01µM	3.16µM	?	?	?	·
O=C(O)Cn1cc(/C=N/Nc2ccc([N+](=O)[O-])cn2)c2ccccc21	13µM	–	–	–	–	·
CCc1cc(C(=O)NC(C)c2ccccc2)no1 (configuration not stated)	–	·	·	·	·	–
COC(=O)c1cccc(-c2noc(-c3ccccc3F)n2)c1	1.69µM	0.282µM	?	?	?	·
Cc1cccc(C(=O)NCCc2csc(C)n2)c1	–	–	–	–	?	1.6µM
CCOc1ccc(CCNC(=O)c2cc3sc(Cl)cc3n2C)cc1OCC	–	–	–	–	–	–
Cc1noc(C)c1COC(=O)c1ccc2ccccc2n1	–	–	–	–	–	–
CN(C)C(=O)N1CCN(c2nc(-c3ccccc3)cs2)CC1	3µM	1.1µM	2.2µM	?	?	·
O=S(=O)(Nc1nc2ccccc2nc1Cl)c1cccc(C(F)(F)F)c1	?	–	–	–	–	·
CCCCNC(=O)Nc1ccccn1	–	–	–	–	–	5µM
CC(Nc1nc(-c2ccc3c(c2)NC(=O)CO3)cs1)c1ccccc1 (configuration not stated)	?	–	–	–	?	–
COc1ccccc1CNC(=O)CCC1N=C2c3ccccc3N=C(SCC(=O)NCC3CCCO3)N2C1=O (configuration not stated)	–	–	–	–	–	·
Cc1nn(-c2ccccc2)c(C)c1/C=N/NC(=O)c1cccs1	8.49µM	?	?	?	?	17.8µM
CN(C)c1ccc(/C=N/NC(=O)c2cc(=O)[nH]c3ccccc23)cc1	–	–	–	–	–	·
Cc1nnc2ccc(-c3ccc(NS(=O)(=O)c4ccccc4[N+](=O)[O-])cc3)nn12	–	–	–	?	?	·
CC1CN(C2=NC(=O)/C(=C3/C(=O)N(Cc4ccc(F)cc4)c4ccccc43)S2)CC(C)O1 (configuration not stated)	?	–	–	–	11.6µM	·
COc1cc(/C=C2/C(=O)NN(c3ccc(Cl)cc3)C2=O)cc(Br)c1O	27µM	–	–	–	–	·
